The structures appear in SMILES notation. The source made the active and inactive calls. Entries that show only a call come without a potency. The call rests on the fitted dose curve.

This passage reports Potency and activity change, negative = inhibition results from PubChem BioAssay (Tox21).

Chain of Acetylcholinesterase (Homo sapiens) (P22303 whole entry, looked up): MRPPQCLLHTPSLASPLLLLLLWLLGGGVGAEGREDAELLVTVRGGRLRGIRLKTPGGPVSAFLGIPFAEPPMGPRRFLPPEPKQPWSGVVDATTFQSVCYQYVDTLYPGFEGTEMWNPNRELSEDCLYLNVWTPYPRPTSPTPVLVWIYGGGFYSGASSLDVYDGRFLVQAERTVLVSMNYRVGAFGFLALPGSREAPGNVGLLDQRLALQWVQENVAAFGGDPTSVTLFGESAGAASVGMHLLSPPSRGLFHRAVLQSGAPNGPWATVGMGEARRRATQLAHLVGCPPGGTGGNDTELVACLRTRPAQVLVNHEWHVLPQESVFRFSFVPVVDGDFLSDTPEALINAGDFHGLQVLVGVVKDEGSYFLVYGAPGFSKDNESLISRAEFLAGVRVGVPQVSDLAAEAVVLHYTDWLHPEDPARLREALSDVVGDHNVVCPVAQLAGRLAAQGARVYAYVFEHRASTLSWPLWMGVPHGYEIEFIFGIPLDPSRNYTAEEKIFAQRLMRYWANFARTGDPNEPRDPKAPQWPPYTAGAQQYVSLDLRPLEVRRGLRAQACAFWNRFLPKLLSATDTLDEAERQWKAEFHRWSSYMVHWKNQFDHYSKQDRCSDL

This assay concerns the target Acetylcholinesterase (Homo sapiens) (UniProt P22303). The assay can be described thus: Acetylcholinesterase (AChE) small molecule antagonists: enzyme-based qHTS assay (AID 1347397). Further: nearly all actives have a fitted effect of over 55% in size. To be noted: Potency: AChE enzyme activity inhibition; outcome: AChE enzyme activity inhibition; series mostly up to 115 µM. An excerpt: National Center for Advancing Translational Sciences [NCATS]
Division of Preclinical Innovation [DPI]
U.S. Environmental Protection Agency [EPA]
National Institutes of Environmental Health Sciences [NIEHS]
National Toxicology Program [NTP]
U.S. Food and Drug Administration [FDA]
Acetylcholinesterase (AChE) is the primary cholinesterase in the body that hydrolyzes a key neurotransmitter, acetylcholine. Inhibition of AChE activity can lead to neurotoxicity. The known inhibitors include organophosphorous pesticides (OP), chemical warfare agents, drugs, and various phytochemicals.
An enzyme-based assay with the recombinant human AChE and Amplite Colormetric acetylcholinesterase assay kit (AAT Bioquest, Sunnyvale, CA) was used to evaluate the chemicals in the Tox21 10K library that inhibit AChE activity. The assay uses 5, 5-dithiobis-(2-nitrobenzoic acid) (DTNB) to quantify the thiocholine produced from the hydrolysis of acetylthiocholine by AChE.
Tox21 Assay Protocol Summary:
For the enzyme-based AChE assay, recombinant human AChE (50 mU/mL) in 4 uL/well was dispensed into black, clear-bottom 1536-well plates using a Multidrop Combi dispenser (Thermo Scientific, MA). Then, 23 nL of compound or DMSO (vehicle control) was transferred into the assay plates by a Pintool Station (Wako Automation, CA). The plates were incubated for 30 min at room temperature, followed by the addition of 4 uL of colorimetric detection cocktail solution (DTNB, acetylthiocholine) into each well using a Flying Reagent Dispenser (Beckman Coulter, CA) and then 10 min incubation at room temperature.
(qHTS replaces the single test concentration by a dilution series.)
For `C[C@H](N)C(=O)c1ccccc1`, the Potency entry was “inactive”.

As for `COc1ccc2c(C(=O)c3ccc(Cl)cc3)c(C)n(CC(=O)O)c2c1`, the Potency entry was “inactive”.

On to `CC(C)[C@]12CC(=O)[C@H](C)[C@H]1C2`, for which the Potency entry was “inactive”.

With `CC(C)(N)Cc1ccc(Cl)cc1`, the Potency result was “inactive”.

In the case of `ClC1=C(Cl)C2(Cl)C(CBr)CC1(Cl)C2(Cl)Cl` (stereo not given), the Potency entry is “inactive”.

`CC(C)(C)C(=O)C(Cl)Cl`: the Potency result was “inactive”.

Consider `O=P(O)(O)CN(CP(=O)(O)O)CP(=O)(O)O`, for which the Potency entry was “inactive”.

On to `Cc1ccc2c(c1)C1CN(C)CCC1N2` (stereo not given), for which the activity change, negative = inhibition was 0.554% [at 23.6 µM] (inactive).

For `O=S1(=O)OCCO1`, the Potency result was “inactive”.

Consider `[O-][Br+2]([O-])O`, for which the Potency result was “inactive”.

Consider `CN(C)C(=O)Oc1cc(OC(=O)N(C)C)cc(C(O)CNC(C)(C)C)c1` (stereo not given), for which the Potency entry is “inactive”.

For `CC(C)[N+](C)(CCC(C(N)=O)(c1ccccc1)c1ccccc1)C(C)C`, the Potency entry is “inactive”.

As for `Clc1ccc(C(Cl)(Cl)Cl)cn1`, the Potency result was “inactive”.

Regarding `O=C(Cl)OCc1ccccc1`, the Potency entry was “inactive”.

In the case of `C=CCCC#N`, the Potency entry is “inactive”.

For `COc1cc(CCN)cc(OC)c1OC`, the Potency entry is “inactive”.

For `Cc1ccc2cc(C)ccc2c1`, the Potency entry was “inactive”.

Consider `O=c1[nH]c2ccccc2o1`, for which the Potency entry was “inactive”.

Regarding `CC(C)C(C)(N)C#N` (stereo not given), the Potency result was “inactive”.

Regarding `CCC(C)(C#N)N=NC(C)(C#N)CC` (stereo not given), the Potency entry is “inactive”.

As for `CS(=O)(=O)c1ccc(C(=O)C2C(=O)CCCC2=O)c(Cl)c1COCC(F)(F)F`, the Potency entry is “inactive”.

Regarding `O=C/C=C/c1ccco1`, the Potency entry is “inactive”.

`CCSC(=O)Cl`: the Potency result is “inactive”.

Regarding `O=C(O)CBr`, the Potency result was “inactive”.

As to `COC(=O)[C@@H](N)CCCN/C(N)=N/[N+](=O)[O-]`, the Potency entry is “inactive”.

Regarding `CCN[C@H](C)Cc1cccc(C(F)(F)F)c1`, the Potency entry is “inactive”.

As for `NCC1(CC(=O)O)CCCCC1`, the Potency entry was “inactive”.

Regarding `CCCCCCCC(=O)Cl`, the Potency result is “inactive”.

As to `CCC1(c2ccccc2)C(=O)N(COC)C(=O)N(COC)C1=O`, the Potency result was “inactive”.

Take `CC(Cl)(Cl)Cl`: the Potency entry is “inactive”.

Take `CCC(C(N)=O)N1CCCC1=O` (stereo not given): the Potency entry was “inactive”.

Turning to `CCOP(=O)(CN(CCO)CCO)OCC`, the Potency entry is “inactive”.

Regarding `ClCCCCl`, the Potency result was “inactive”.

For `CC#Cc1cc(C)nc(Nc2ccccc2)n1`, the Potency entry was “inactive”.

For the molecule `O=C(O)C(F)(F)C(F)(F)C(F)(F)C(F)(F)C(F)(F)C(F)(F)F`, the Potency entry was “inactive”.

As for `OP(O)c1ccccc1`, the Potency entry was “inactive”.

Take `NNCc1ccccc1`: the Potency entry was “inactive”.

Turning to `COC(=O)c1ccccc1CS(=O)(=O)NC(=O)Nc1nc(OC)cc(OC)n1`, the Potency result was “inactive”.

`CCC1(c2ccccc2)CCC(=O)NC1=O` (stereo not given): the Potency entry is “inactive”.

Take `CCN(CCO)CCn1c(Cc2ccccc2)nc2c1c(=O)n(C)c(=O)n2C`: the Potency entry is “inactive”.
